ssDAF12 agonist: activators of S. stercoralis DAF-12 nuclear receptor. HEK293 ssDAF-12/GRIP1 lit1-tk-luc reporter, luminescence; % of 3 µM dafachronic acid response. activation, % at 6.8 µM. hit rate 1% among 370,000. AID 652126;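 active means activation above the mean over all tested compounds plus 3 SD, cut at about 0.9% in these data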
hcDAF-12 act: activators of H. contortus DAF-12 nuclear receptor; HEK293 hcDAF-12 lit1-tk-luc reporter, luminescence; 0% DMSO, 100% Δ7-dafachronic acid; activation, % at 6.8 µM; hit rate 1.4% among 370,000; AID 652067;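 active means activation above the mean of all tested compounds plus 3 SD, cut at about 5.5% in these data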
SMARCA2 activ: SMARCA2 function activation, primary screen; activation, % at 9.1 µM; AID 652017; MG213 cells, MMTV-luciferase reporter, dexamethasone, overnight; hit rate 1% among 370,000; in the data active means activation above about 7.8%
hgDAF-12 ag: hgDAF-12 agonism, primary luciferase screen; HEK293 GAL4-hgDAF12 UAS-luciferase reporter, agonist luminescence; normalized to butyrate control; activation, % at 6.8 µM; hit rate 1.8% among 370,000; AID 687014;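 active means activation above a cutoff set at the mean of all screened compounds plus 3 SD, cut at about 10% in these data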
DAX1 inh-1: inhibits human nuclear receptor DAX1. P51843. HEK293 Gal4-DAX1 luciferase reporter, luminescence. inhibition, % at 6.75 µM. hit rate 0.99% among 340,000;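 active means inhibition above the mean over all tested compounds plus 3 SD, cut at about 4.2% in these data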;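 further: inhibition shows as a rise in luminescence from relieved DAX1 repression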
Target sequence (P51843 207-470 limits assumed): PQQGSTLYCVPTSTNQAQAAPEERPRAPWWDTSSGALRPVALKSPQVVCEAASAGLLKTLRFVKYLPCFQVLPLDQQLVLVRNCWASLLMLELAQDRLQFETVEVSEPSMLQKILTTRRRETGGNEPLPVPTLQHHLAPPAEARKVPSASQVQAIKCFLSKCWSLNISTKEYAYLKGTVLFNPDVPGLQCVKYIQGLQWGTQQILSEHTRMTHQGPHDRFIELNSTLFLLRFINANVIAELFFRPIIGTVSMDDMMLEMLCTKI
DAX1 inh-2: DAX1 (NR0B1) inhibition, primary screen; hit rate 1.1% among 370,000; inhibition, % at 6.8 µM; AID 652010; HEK293T StAR-luciferase reporter, SF-1/DAX-1 repression relief;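 active means inhibition above the mean over all tested compounds plus 3 SD, cut at about 3.6% in these data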;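 further: higher inhibition means more luminescence from relief of DAX-1 repression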
Hits are given with their value; - = inactive; . = not tested or not shown. Only some compounds are listed: those with a hit (about 4.8% of all), similar ones and a draw of the others.

SMILES	ssDAF12 agonist	hcDAF-12 act	SMARCA2 activ	hgDAF-12 ag	DAX1 inh-1	DAX1 inh-2
Cn1cnc2ccc([N+](=O)[O-])cc2c1=O	-	-	-	-	-	-
C=CCN(c1ccccc1)S(=O)(=O)c1ccc(Cl)c(C(=O)OCC(=O)NCCCN2CCCC2=O)c1	-	-	-	-	-	-
Cc1ccc(C(=O)NCCNC(=O)CN2CCCC2)cc1	-	-	-	-	-	-
Cn1c(=O)c2c(ncn2CC(=O)N2CCN(S(=O)(=O)c3ccc(Cl)cc3)CC2)n(C)c1=O	-	-	-	-	-	-
COc1ccccc1N1CCN(Cc2ccsc2)CC1	1.1	-	-	-	-	-
Cc1ccc(Nc2nc(CSc3n[nH]c(N)n3)cs2)cc1	-	-	-	12	-	-
COc1ccc(OCc2cccc(C(=O)Nn3cc([N+](=O)[O-])cn3)c2)cc1	-	-	-	11	-	-
CCc1ccc(OCc2cnc(Cl)s2)cc1	-	-	-	-	4.4	-
CC(C)C(OC(=O)c1cc2c(s1)CCCCC2)C(=O)NC(N)=O (configuration not stated)	-	5.8	-	-	-	-
Cc1nc2ccccc2c(=O)n1C1CCCCCC1	-	-	-	-	-	-
CN(C)S(=O)(=O)c1ccc(Cl)c(NC(=O)COC(=O)CN2C(=O)C3CCCCC3C2=O)c1 (configuration not stated)	-	-	-	-	-	-
COc1cccc(C(=O)NCCS(=O)(=O)NCCc2ccccc2)c1	-	-	-	-	-	4.0
Cc1[nH]n(-c2ccccc2)c(=O)c1C=NCC1CCCO1 (configuration not stated)	1.0	-	-	-	-	-
CC(C)=CC(=O)NCCc1ccccc1	-	-	-	11	-	-
CCc1ccc(C(=O)/C=C/c2cnn(C)c2C)s1	-	-	-	12	5.2	-
O=C(Cc1cccc([N+](=O)[O-])c1)Nc1cccc(C(=O)N2CCCC2)c1	-	-	-	-	-	-
O=C(Nc1cccc(-c2nnc(-c3ccccc3)o2)c1)C1CC1	-	-	-	-	-	-
O=C(CCC(=O)c1cccs1)c1cccs1	-	-	-	12.4	-	-
CCCOC(=O)c1c(NC(=O)C2C3C=CC(C3)C2C(=O)O)sc2c1CCC(C)C2 (configuration not stated)	-	-	-	-	-	-
O=C(CSc1nccc(=O)[nH]1)c1cc2ccccc2o1	1.3	-	-	11	-	-
N#Cc1ccc(S(=O)(=O)N2CCCc3nc(-c4ccc(Br)cc4)ccc32)cc1	1.4	-	-	-	.	-
O=C(COc1ccc2ccccc2c1Br)N1CCOCC1	-	-	-	-	-	-
O=C(Nc1nc(-c2cccs2)c(-c2ccccc2)s1)c1ccco1	-	-	-	-	-	-
COc1ccc(C2C(=O)NN=C2C)cc1 (configuration not stated)	-	-	-	-	5.3	-
CC(Oc1ccc2c3c(c(=O)oc2c1)CCC3)C(=O)NCC1CCC(C(=O)O)CC1 (configuration not stated)	-	-	-	-	4.7	-
SMILES	ssDAF12 agonist	hcDAF-12 act	SMARCA2 activ	hgDAF-12 ag	DAX1 inh-1	DAX1 inh-2
COc1ccc(S(=O)(=O)N2CCN(C(=O)C3CC3)CC2)cc1	-	-	-	-	4.2	-
COc1cccc(CC2(CO)CCCN(C(=O)c3cc[n+]([O-])cc3)C2)c1 (configuration not stated)	-	-	-	-	5.1	-
COc1cc(NC(=O)C2CCCN2S(=O)(=O)c2cccc3cccnc23)cc(OC)c1OC (configuration not stated)	-	-	-	-	4.6	-
Cc1ccc(-c2cnn3c(N4CCOCC4)cc(C)nc23)cc1	-	-	-	-	7.6	-
COc1ccc(N/C=C/C(=O)c2ccccc2)cc1	1.0	-	-	12	-	4.4
FC(F)(F)c1cc(Cc2nc3ccccc3n2C(CCc2ccccc2)c2nc3ccccc3[nH]2)cc(C(F)(F)F)c1 (configuration not stated)	-	-	-	-	.	3.9
COc1cccc(/C=C2\CCc3ccccc3C2=O)c1	-	-	-	14	-	-
O=C(O)C(=O)Nc1nc(-c2ccc3c(c2)OCCO3)cs1	-	-	-	-	-	-
Cc1cc(C(=O)COC(=O)c2ccc(Br)o2)c(C)n1Cc1ccco1	-	-	-	-	.	-
CCN(CC)CCCn1c2c(c(SCC(=O)Nc3cccc4ccccc34)nc1=O)CCC2	-	-	-	-	-	3.8
Cc1cc(-c2onc3ccc(Cl)cc23)ccc1O	-	6.2	-	-	-	-
CCOc1ccc(CNC(=O)c2ccc3c(c2)N(CC)CCS3)cc1	-	-	-	-	-	-
COc1ccc(CNC(=O)c2ccc(CS(=O)(=O)c3ccc(OC)cc3)o2)cc1	-	-	-	-	-	-
COc1ccc(C)cc1S(=O)(=O)NCC(c1ccc2c(c1)OCO2)N1CCN(C)CC1 (configuration not stated)	-	-	-	-	-	3.7
O=C(CCC1CCCC1)NCCCNC(=O)CCC1CCCC1	-	5.9	-	-	-	-
Cc1ccc(-c2nnc(-c3ccccc3)o2)cc1	-	-	-	12	-	-
CCc1ccccc1NC(=O)[C@@H]1CCC(=O)N1C1OC(=O)c2ccccc21 (some centres not stated)	-	-	-	-	-	-
COc1ccc(-c2nnc(SCC(=O)N3CCCC3)o2)c(OC)c1	-	-	-	12	-	-
COC(=O)c1ccc(N=NN2CCCCCC2)cc1	-	-	-	-	-	-
Cc1ccc(C(=O)NCCOc2cccc3cccnc23)cc1Cl	-	-	-	-	-	-
CCCCc1cc(=O)oc2cc(C)cc(OCC(=O)N3C[C@H]4C[C@@H](C3)c3cccc(=O)n3C4)c12	-	-	-	-	7.0	-
CN(C(=O)c1ccco1)c1nnc(C23CC4CC(CC(C4)C2)C3)s1	-	-	-	-	-	-
CCCCc1nc2cc(C(=O)NCc3cc(C)n(C)n3)ccc2o1	-	6.2	-	-	-	-
O=C(Cc1ccccc1)N/N=C/c1ccc(OCC(=O)Nc2ccccc2)cc1	-	-	-	-	-	-
CC(=O)Nc1cccc(Oc2nc(NCC3CC3)nc3ccsc23)c1	-	-	-	-	.	-
c1ccc(CCc2nc3ccccc3[nH]2)cc1	-	-	-	13	-	-
CO/N=C(\CCC(=O)O)c1cccs1	-	-	-	11.4	-	-
O=C(COc1ccc2c3c(c(=O)oc2c1)CCC3)N[C@@H](Cc1ccccc1)C(=O)O	-	-	-	-	-	-

High-throughput results: PubChem, The Scripps Research Institute Molecular Screening Center
